# Screening data as filed in PubChem.
# Sfp inh: blocks B. subtilis Sfp PPTase activity; hit rate 3.5% among 310,000; Q9F4F7; Potency, µM, hits mostly inhibitors; Biochemical Sfp PPTase activity, qHTS;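 further: the enzyme is Sfp with the accession as filed and its product quenches rhodamine fluorescence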
#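 Step 1, compound plus 15 nM Sfp-PPTase, 15 min, room temperature. Step 2, add rhodamine-CoA (5 uM) and BHQ-2-YbbR (12.5 uM). Step 3, read 525/598 nm fluorescence at 0 and 30 min.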
# HP1b chromo inh: inhibitors of HP1-beta chromodomain binding to methylated histone tails; P83916; hit rate 0.56% among 390,000; AlphaScreen HP1-beta / biotin-H3K9me3 peptide binding; Potency, µM (top dose mostly 114 µM), hits mostly inhibitors; further: nearly all actives have a fitted effect of over 70% in size
#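 HP1-beta protein (50 nM final) preincubated 30 min at room temperature with biotinylated H3(1-18)K9me3 peptide (50 nM) in PBS pH 7.4, 0.01% Tween-20, then compound added for 30 min. AlphaScreen streptavidin donor/nickel chelate acceptor beads (10 ug/mL final), 30 min dark, luminescence read.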
# JMJD2A Tudor: inhibitors of human JMJD2A Tudor domain. AlphaScreen JMJD2A-Tudor / H3K4me3 peptide binding. Potency, µM (titrated, usually from 114 µM), hits mostly inhibitors. O75164. AID 504339. hit rate 4.4% among 390,000; further: nearly all actives have a fitted effect of over 50% in size
# L3MBTL1 block: L3MBTL1 (human) inhibition; Q9Y468; AlphaScreen L3MBTL1–H3K9me1 peptide binding; Potency, µM (highest dose often 57.1 µM), actives largely listed as inhibitors; hit rate 0.66% among 230,000; AID 485360; further: nearly all actives have a fitted effect of over 60% in size
# Target sequence (Q9Y468 whole entry, looked up): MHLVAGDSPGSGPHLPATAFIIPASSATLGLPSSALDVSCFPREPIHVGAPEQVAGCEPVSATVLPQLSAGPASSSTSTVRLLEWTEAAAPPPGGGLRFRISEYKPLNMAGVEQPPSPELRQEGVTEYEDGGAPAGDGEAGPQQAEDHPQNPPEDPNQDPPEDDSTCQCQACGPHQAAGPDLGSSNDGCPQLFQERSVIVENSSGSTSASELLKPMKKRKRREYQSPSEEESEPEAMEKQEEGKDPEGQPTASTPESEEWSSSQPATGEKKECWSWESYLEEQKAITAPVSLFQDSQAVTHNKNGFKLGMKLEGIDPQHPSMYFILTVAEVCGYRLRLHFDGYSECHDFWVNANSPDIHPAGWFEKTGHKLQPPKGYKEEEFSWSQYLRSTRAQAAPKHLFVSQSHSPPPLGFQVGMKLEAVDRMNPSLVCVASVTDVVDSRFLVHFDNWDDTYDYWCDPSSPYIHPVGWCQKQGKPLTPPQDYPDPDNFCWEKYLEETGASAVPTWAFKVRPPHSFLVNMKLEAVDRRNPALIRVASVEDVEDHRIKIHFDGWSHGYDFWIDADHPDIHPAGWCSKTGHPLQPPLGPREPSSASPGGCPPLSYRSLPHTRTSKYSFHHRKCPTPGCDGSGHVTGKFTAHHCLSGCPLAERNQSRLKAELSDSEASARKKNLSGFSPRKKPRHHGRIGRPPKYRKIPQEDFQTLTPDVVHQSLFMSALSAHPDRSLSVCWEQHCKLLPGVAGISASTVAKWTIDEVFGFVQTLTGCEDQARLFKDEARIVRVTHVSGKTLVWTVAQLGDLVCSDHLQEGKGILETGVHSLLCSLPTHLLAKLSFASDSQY
#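 AlphaScreen assay: L3MBTL1 (50 nM final) was preincubated 30 min at room temperature with biotinylated H3(1-15)K9me1 peptide (75 nM final), then 30 min with library compounds; streptavidin donor and nickel chelate acceptor beads (10 ug/mL final) added, 30 min dark.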
# G9a inh: blocks human histone lysine methyltransferase G9a; Q96KQ7; G9a H3K9 monomethylation, AlphaScreen, 2 h; hit rate 8.8% among 350,000; AID 504332; Potency, µM (series often up to 102 µM), hits mostly inhibitors; further: nearly all actives have a fitted effect of over 75% in size
#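 Readings reflect AlphaScreen signal from monomethyl-H3K9 antibody detection. HMT at 20 nM; substrate b-H3K9 500 nM; cofactor SAM 20 uM; 2 h RT reaction; compounds tested as titrations in qHTS with 15 min preincubation.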
# BAZ2B inh: BAZ2B (human) inhibition | Q9UIF8 | AlphaScreen BAZ2B-H3K14Ac peptide displacement | Potency, µM (doses to about 114 µM), most hits filed as inhibitors | hit rate 4.4% among 360,000; further: nearly all actives have a fitted effect of over 60% in size
#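 Protein-peptide AlphaScreen: BAZ2B 50 nM, b-H3K14Ac 50 nM, 1x PBS pH 7.4 + 0.01% Tween-20. Preincubation 30 min RT; cpd 30 min RT (top 110 uM); beads 20 min RT, light-protected.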
# A number is an active result; . = inactive; ? = inconclusive; / = not tested or not shown; [ ] = another dose, or the depositor's remark. An excerpt weighted towards active compounds, which were near 12% of everything screened. The call rests on the fitted dose curve; in most records, active means well fitted curve in the direction sought with a large enough effect; inconclusive means small, poorly fitted or top-dose-only effect, or another doubt; inactive means no such curve, though single readings can be large; an effect the other way counts as inactive or inconclusive.
SMILES,Sfp inh,HP1b chromo inh,JMJD2A Tudor,L3MBTL1 block,G9a inh,BAZ2B inh
O=S(=O)(N/N=C/c1ccc(N2CCOCC2)cc1)c1ccccc1,.,.,.,.,45µM,.
S=C(NCCN1CCOCC1)N/N=C/c1cccs1,.,.,.,/,.[2.33 µM],.
Cn1c(=S)c2[nH]c(SCCC(C)(C)C)nc2n(C)c1=O,/,.,22.4µM,/,/,/
CC(C)CN1CN(S(=O)(=O)c2cccs2)c2nc3ccccc3nc21,.,/,/,.,44.7µM,.
CCOC(=O)CNC(=O)c1sc2nc(C)cc(C)c2c1N,.,.,.,.,50.1µM,.
CCOC(=O)c1ccc(-c2ccc(CO)o2)cc1,.,.,.,.,45µM,.
COc1cc(/C=C/c2ccc3cccc([N+](=O)[O-])c3n2)ccc1OCC(=O)O,.,.,.,.,40µM,56µM
Cc1ccc2c(CC(=O)N(Cc3ccc(N(C)C)cc3)Cc3ccco3)coc2c1C,/,?,13µM,/,8.9µM,8.9µM
COc1ccc(CCNC(=O)c2cc(=O)n(C)c(=O)n2C)cc1OC,.,.,.,/,.,.
O=C(COc1cccc2ccccc12)N1CCN(c2ccccc2)CC1,?,.,?,/,?,.
O=C(Cn1c(=O)n(-c2ccccc2)c(=O)c2sc3ccccc3c21)NC1CCCC1,/,.,.,/,.,.
CCCCNCc1cc(Br)c(OCC(=O)NCc2ccccc2)c(OC)c1,.,.,.,.,.,.
CCSC1=N/C(=C\C=C2/Oc3ccccc3N2CC)C(=O)S1,.,?,35.5µM,/,12.6µM,31.6µM
Cc1ccc(S(=O)(=O)N2CCN(C(=O)Cc3ccc(S(=O)(=O)N4CCOCC4)s3)CC2)cc1,.,.,.,/,79µM,.
Cc1occc1-c1nnc(SCC(=O)Nc2ccccc2)n1CCc1ccccc1,.,.,.,.,.[12.7 µM],.
COc1ccc(Nc2cc(C)nc(-n3nc(C)cc3C)n2)cc1Cl,/,.,?,/,.,6.31µM
NS(=O)(=O)c1ccc(CCNC(=O)c2ccc3nc(CCc4ccccc4)oc3c2)cc1,/,.,.,/,.,.
CC(C)CCOCC(O)CCC(=O)NNC(=S)Nc1ccccc1 (configuration not stated),.,.,.,.,28.2µM,.
Cc1cc([N+](=O)[O-])nn1CCCC(=O)Nc1cc(Oc2ccccc2)cc([N+](=O)[O-])c1,.,.,?,.,40µM,?
Cc1ccc(C(=O)NCc2ccc3c(c2)CCN3C(=O)c2ccc(C)cc2)cc1,/,.,.,/,.,.
COc1cc(OC)c(CNC2CCCCCC2)cc1Br,.,.,10µM,/,35µM,?
CCCSc1ncc(Cl)c(C(=O)Nc2c(C(=O)c3ccc(F)cc3)oc3ccccc23)n1,/,.,.,/,.,.
COC(=O)c1ccc(C(=O)OC)c(-n2c(=O)c3ccccc3c3ccccc3c2=O)c1,.,.,.,.,28.2µM,?
COc1ccccc1CN1CCC2(CC1)CCN(C(=O)c1ccco1)CC2,.,/,/,/,.[12.7 µM],/
CCCCn1c(=O)c2oc3ccccc3c2n(CC(=O)Nc2cc(C)ccc2C)c1=O,/,.,.,/,.,.
SMILES,Sfp inh,HP1b chromo inh,JMJD2A Tudor,L3MBTL1 block,G9a inh,BAZ2B inh
O=c1ccc2cc3c4c(c2o1)CCCN4CCC3,.,.,.,.,?,.
O=C(CSC1=NS(=O)(=O)c2cc(F)ccc2N1)Nc1ccccc1,/,.,?,.,.,.
Cc1c(C(=O)NCc2ccc(F)cc2)oc2ccc(S(=O)(=O)N3CCOCC3)cc12,.,.,.,/,.,.
Cn1c(N)c(C(=O)COC(=O)Cc2cccs2)c(=O)n(C)c1=O,/,.,.,.,/,/
O=C(CN1CCCN(S(=O)(=O)c2ccc(Br)s2)CC1)Nc1ccc(Cl)cc1,.,.,.,/,.[12.7 µM],.
N#CCCn1c(=O)c(CCc2ccccc2)nc2cnc(Nc3ccccc3)nc21,.,/,/,/,.[0.501 µM],/
COC(=O)c1cc2c(cc1NC(=O)c1cnn(-c3ccc(C)cc3)c1-n1cccc1)OCO2,/,.,.,/,.,.
O=C(NC1CCCC1)C(c1ccncc1)N(C(=O)c1csnn1)C1CCCC1 (configuration not stated),56.2µM,.,.,.,.,.
CC1CCN(C(=O)c2ccc3c(c2NCCO)C(=O)c2ccccc2C3=O)CC1,.,?,44.7µM,/,?,31.6µM
Cc1cnc(=O)[nH]c1SCc1ccc([N+](=O)[O-])cc1,.,.,.,/,63.1µM,?
O=S1(=O)CC(O)C(NCc2ccco2)C1 (configuration not stated),.,.,.,/,.,.
Cc1ccnc(SCC(=O)c2cccs2)n1,.,.,.,/,35.5µM,.
CCc1ccc(NC(=O)CN2C(C(=O)OC)=C(c3ccccc3)c3ccccc3S2(=O)=O)cc1,/,.,.,/,.,.
COc1ccc(N2CCN(C(=O)c3ccc(C)c(NC(=O)C4=C(C)OCCS4)c3)CC2)cc1,.,.,?,/,40µM,45µM
COc1ccc2c(c1)C(=O)[C@@H](OC(=O)NC1CCCC1)[C@H](c1ccc(OC)c(Br)c1)O2,.,/,/,/,/,/
CCCOc1ccc(C(=O)NNC(=S)NC(=O)c2ccco2)cc1,.,?,.,.,40µM,.
N#CC1=C(SCC(=O)NCc2ccccc2)NC(=O)CC1c1ccco1 (configuration not stated),.,?,.[11.4 µM],.,?,.
NC(=O)c1c(NC(=O)c2cnccn2)sc2c1CCCC2,40µM,.,.[11.4 µM],.,8.9µM,.
CCc1ccc(-c2cn3c(n2)sc2cc(C(=O)NCCc4ccc(OC)cc4OC)ccc23)cc1,/,.,.,/,.,.
CCCCCSc1nc2sc3c(c2c(=O)n1-c1ccccc1)CCN(C(C)=O)C3,/,.,.,/,?,.
O=C(N/N=C/c1ccc(C(=O)O)cc1)C(=O)N1CCCCCC1,.,.,.,/,/,.
Cc1ccccc1C1CC(=O)Oc2ccc(O)cc21 (configuration not stated),126µM,/,/,/,10µM,/
CCOc1cc(C=NN2CCCCCC2)ccc1O,/,?,50µM,/,/,/
CC/C(=N\NC(C)=O)c1ccc(OC(F)F)cc1,.,/,/,.,.,.
COC(=O)c1ccc2nc(C)c(C)nc2c1,.,.,.,.,.,.
CCCCS/C(=C(/C#N)C(N)=O)c1cc2c([nH]1)CCCC2,?,?,44.7µM,?,20µM,39.8µM
Nc1ncc(N=Nc2cc(C(=O)O)ccc2Cl)s1,?,?,?,/,.,89µM
CCN(CC)CCC[C@H](C)Nc1c2ccc(Cl)cc2nc2ccc(OC)cc12,.,/,/,/,?,/
